# Screens (PubChem BioAssay)
# Sampled rows, rich in hits. Any-hit rate of the full collection: about 10%.
# G9a block: G9a (human) methyltransferase inhibition; Q96KQ7; G9a H3K9 monomethylation, AlphaScreen, 2 h; Potency, µM (titrated, usually from 102 µM), without a hit: at the top dose activity, negative = inhibition, actives largely listed as inhibitors; 350,000 compounds, 8.8% hits; further: potency means the concentration at half of the fitted maximal effect; on the % scale 0 is the no-effect control and ±100 the full control effect; nearly all actives have a fitted effect of over 75% in size
#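 Enzyme 20 nM + cpd, 15 min RT; add b-H3K9 pep 500 nM / SAM 20 uM; 2 h RT; anti-H3K9me1 Ab 0.5 ug/mL + SA donor / anti-rabbit acceptor beads 20 ug/mL each, 10 min; AlphaScreen read.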
# JMJD2A Tudor: inhibitors of human JMJD2A Tudor domain | AlphaScreen JMJD2A-Tudor / H3K4me3 peptide binding | Potency, µM (series often up to 114 µM), for inactives: at the highest dose activity change, negative = inhibition, actives largely listed as inhibitors | 390,000 compounds, 4.4% hits | O75164; further: potency means the concentration at half of the fitted maximal effect; on the % scale 0 is the no-effect control and ±100 the full control effect; nearly all actives have a fitted effect of over 50% in size
# HP1b chromo inh: HP1-beta chromodomain-methylated histone interaction inhibition; Potency, µM (doses to about 114 µM), inactives show top-dose activity change, negative = inhibition, hits mostly inhibitors; AlphaScreen HP1-beta / biotin-H3K9me3 peptide binding; 390,000 compounds, 0.56% hits; AID 540317; P83916; further: potency means the concentration at half of the fitted maximal effect; nearly all actives have a fitted effect of over 70% in size
#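 HP1-beta protein (50 nM final) preincubated 30 min at room temperature with biotinylated H3(1-18)K9me3 peptide (50 nM) in PBS pH 7.4, 0.01% Tween-20, then compound added for 30 min. AlphaScreen streptavidin donor/nickel chelate acceptor beads (10 ug/mL final), 30 min dark, luminescence read.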
# CtBP-E1A blk: CtBP/E1A binding inhibition. AlphaScreen GST-E1A/His-CtBP binding, 1536-well; hits give low values. activity change, % (test concentration not listed). 340,000 compounds, 0.49% hits. AID 651724; in the data active means activity change below about -65%; inconclusive means mostly about -30% to -63%; further: on the % scale 0 is the no-effect control and ±100 the full control effect
#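 GST-E1A and His-tagged CtBP (125 nM each as 5X stock) were preincubated with pin-transferred compound for 2 h at 37 °C in the dark, then glutathione donor and nickel acceptor beads were added for 1 h before AlphaScreen reading.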
# BAZ2B inh: inhibitors of human BAZ2B bromodomain; AID 504333; 360,000 compounds, 4.4% hits; AlphaScreen BAZ2B-H3K14Ac peptide displacement; Potency, µM (highest dose often 114 µM), for inactives: at the highest dose activity change, negative = inhibition, usual class: inhibitors; further: potency means the concentration at half of the fitted maximal effect; on the % scale 0 is the no-effect control and ±100 the full control effect; nearly all actives have a fitted effect of over 60% in size
#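 AlphaScreen displacement: compounds (up to 110uM) incubated 30 min at room temperature with a preformed 50 nM BAZ2B/50 nM biotinylated H3K14Ac peptide complex in PBS pH 7.4 with Tween-20. Donor and acceptor beads at 10 ug/mL final added, 20 min light-protected before reading.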
# Six1-Eya2 blk: Six1/Eya2 interaction inhibition. Q15475+O00167. AlphaScreen GST-Six1/His-Eya2 binding, biochemical; hits give low values. activity change, % (test concentration not listed). 360,000 compounds, 0.56% hits. AID 651725; in the data active means activity change below about -65%; inconclusive means mostly about -30% to -63%; further: on the % scale 0 is the no-effect control and ±100 the full control effect
#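 Compounds are tested against tagged Six1 and Eya2 proteins bridged by glutathione donor and nickel acceptor beads; after a one-hour incubation at 37 °C without light, AlphaScreen emission is recorded.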
# * marks the source's active call; other numbers are inactive results; ? = inconclusive; · = no result given; ! = repeats disagree; [ ] = another dose, or the depositor's remark. Unless noted, the call rests on the fitted dose curve; in most records, active means well fitted inhibition curve with a large enough effect; inconclusive means small, poorly fitted or top-dose-only effect; inactive means no such curve, though single readings can be large or run the other way.
SMILES,G9a block,JMJD2A Tudor,HP1b chromo inh,CtBP-E1A blk,BAZ2B inh,Six1-Eya2 blk
CCCCOc1ccc(CNC(=O)C2CCN(c3nnc(-n4cccc4CNc4ccc(C)cc4)s3)CC2)cc1,4%[59 µM],1%,36%,·,3%,·
CCOc1ccccc1C=C1SC(=S)N(CC)C1=O,·,?,-23%[57 µM],-6,·,-4
O=C(NC(=S)Nn1cnc2c(cnn2-c2ccccc2)c1=O)c1ccc(Oc2ccccc2)cc1,7%[59 µM],-12%,12%,-2,5%,-10
Cc1ccc(C(=O)OCC(=O)Nc2ncc(Cl)cc2Cl)cc1NC(=O)c1ccco1,45µM*,?,14%,-5,-30%,0
COc1ccc2c(c1)cc1c(=O)n(CC(=O)NCCc3ccccc3)nc(C)n12,-3%[59 µM],11%,54%,·,-1%,·
O=C(O)CNC(=O)C1(NC(=O)OCc2ccccc2)CCCC1,·,0%,35%,3,·,10
O=C1CCc2cc(Br)ccc2O1,·,10%,48%,-1,·,-1
CC(C)(C)n1nnnc1C(c1ccccc1)N1CCN(C(=O)c2ccco2)CC1 (stereo not given),·,·,·,4,·,10
O=C1/C(=C\c2ccccc2)SC(=S)N1CCC(=O)N1CCCCC1CCO (stereo not given),?,-3%,35%,-14,?,-5
COc1ccccc1NC(=S)NC(=O)C(C)(C)C,40µM*,-23%,15%,1,-2%,-3
COc1ccc(CCNC(=O)c2ccc3c(c2)CCN3S(C)(=O)=O)cc1,3%[59 µM],-14%,39%,·,-11%,·
CC(=O)Nc1c(C)nn(-c2ccccc2)c1N1CCC(C(=O)NCc2ccc(F)cc2)CC1,4%[59 µM],1%,28%[57 µM],·,4%,·
CC(=O)c1ccc(NC(=O)C(C)OC(=O)C2CCN(c3ccc(C(F)(F)F)cn3)CC2)cc1 (stereo not given),?,-14%,34%,-4,4%,-1
Cc1ccc2c(c1)c(=O)c(S(=O)(=O)c1ccc(F)cc1)cn2CC(=O)Nc1ccc2c(c1)OCO2,-10%[59 µM],-24%,13%,·,-19%,·
O=C1c2ccccc2C(=O)c2c(O)c(O)cc(O)c21,?,22µM*,11µM*,?,·,-11
CCOc1ccc(C2/C(=C(/O)c3ccc4c(c3)CC(C)O4)C(=O)C(=O)N2CC2CCCO2)cc1 (stereo not given),?,-9%,12%,7,?,4
COc1cccc(CNCc2cccn2-c2nnc(N3CCN(c4ccccc4)CC3)s2)c1,?,50µM*,-23%,·,?,·
COc1ccc(N2CCN(C(=O)c3cnn(-c4ccc(OC)cc4)c3C3CCN(C(=O)OC(C)(C)C)CC3)CC2)cc1,14µM*,-36%,15%,·,-12%[57.1 µM],·
O=C(CS(=O)(=O)c1ccc2ccccc2c1)N1CCCCCC1,25%[59 µM],9%,25%,4,-9%,0
CCC(C)NC(=O)C1c2ccccc2C(=O)N1Cc1cc(OC)ccc1OC (stereo not given),9%[59 µM],-19%,8%,4,11%,3
COCCn1c(=S)[nH]c2ccccc21,40µM*,-11%[57.1 µM],42%,-4,-37%,-1
O=C(Nc1ccc2oc(-c3ccncc3)nc2c1)c1cccs1,-26%[12.7 µM],-33%,49%,-4,56µM*,-3
COc1cc2c(cc1OC)C(c1ccc(O)cc1)NCC2 (stereo not given),18%,-5%,26%,-1,-16%,9
Cc1cc(C)c2nc(NNC(=O)c3ccc(S(=O)(=O)N4CCCC(C)C4)cc3)sc2c1 (stereo not given),45µM*,?,-22%,-22,8.9µM*,15
CNc1cccc(S(=O)(=O)N2CCN(S(=O)(=O)c3ccc4c(c3)OCCO4)CC2)c1,·,-16%,·,·,·,·
SMILES,G9a block,JMJD2A Tudor,HP1b chromo inh,CtBP-E1A blk,BAZ2B inh,Six1-Eya2 blk
CCOC(=O)C1(Cc2ccccc2C)CCCN(Cc2cc(OC)c(O)c(OC)c2)C1 (stereo not given),45µM*,0%[57.1 µM],28%,-8,-26%,-10
N=C(N)SCCc1cccc(CCSC(=N)N)c1,3.5µM*,-7%,23%,-7,·,2
Cc1ccc(C)c(NC(=O)C(c2ccccc2)N2Cc3ccccc3C2=O)c1 (stereo not given),-10%[59 µM],-22%,20%,·,-4%,·
Cc1cc(C)c(CSc2ncnc3nc[nH]c23)c(C)c1,-8%,-7%,32%,-1,-3%,0
OCCN(CCO)c1nc(N2CCCCC2)c2nc(N(CCO)CCO)nc(N3CCCCC3)c2n1,22µM*,-24%,22%,-19,?,-2
Cc1cc(C)nc(-n2nc(C)c(Sc3ccc(F)cc3)c2N)n1,50µM*,?,29%,3,-4%,-2
COc1ccccc1-c1nccc(NCc2cccnc2)n1,-6%[0.501 µM],·,·,·,·,·
COc1cccc2[nH]c3c(N4CCCCC4)ncnc3c12,?,-3%,?,0,·,-2
CC(=O)/C=C\c1ccc(OC(=O)c2cccnc2)cc1,·,2%,40%,2,-8%,-1
NC(=O)NC(=O)C(c1ccccc1)N1CCN(S(=O)(=O)Cc2ccccc2)CC1 (stereo not given),1%[59 µM],-8%,26%,-2,0%,11
COc1ccc(OC)c(/C=C(/C#N)c2nc(-c3ccc(-c4ccccc4)cc3)cs2)c1,11%[59 µM],3%,35%,·,3%,·
COc1ccc(OC)c(S(=O)(=O)n2nnc3ccccc32)c1,-29%[59 µM],-10%,37%,2,?,?
CN(CCOc1ccccc1)CC(=O)Nc1ccc(Cl)cc1[N+](=O)[O-],3.5µM*,0.79µM*,25µM*,?,13µM*,?
COc1ccc(OC)c(NC(=O)c2c(NCc3cccs3)sc3c2CCCC3)c1,?,40µM*,-15%,·,35µM*,·
CC1NC(C(=O)O)Cc2c1[nH]c1ccccc21 (stereo not given),35%[59 µM],·,·,·,·,·
O=C(Nc1ccc(NC(=S)NC(=O)c2ccco2)cc1)c1ccc(Br)cc1,·,·,·,1,·,-1
CCOC(=O)c1cc(=O)n(-c2ccc(Cl)cc2C)[nH]1,13µM*,-16%,18%,10,-29%,5
Brc1ccc(CSc2nnc(-c3ccccn3)n2Cc2ccco2)cc1,50µM*,-33%,26%,-9,?,-11
CCOC(=O)c1[nH]c2ccc(OC)cc2c1NC(=O)c1nonc1C,-6%,-1%,22%,-4,2%,5
CCOc1ccc2nc(NS(=O)(=O)Cc3ccccc3)sc2c1,?,-15%,11%,1,?,-6
CN1CCc2c(n(CC(O)CN3C(=O)c4ccccc4S3(=O)=O)c3ccccc23)C1=O (stereo not given),-27%[59 µM],-30%,16%,-4,-5%,0
